Measured values reported in ChEMBL document CHEMBL4513139, “CO-ADD screening of University of Strathclyde (UK) compounds”.
Entries with a potency or affinity are not part of this list.

Legend:
Klebsiella pneumoniae = details: Concentration 32 ug.mL-1; ASSAY_TEST Inhibition of Bacterial Growth; detection method Absorption (OD600); MEDIA CAMHB; plate type 384well; NBS; CORNING #3640; time 18 hr
Candida albicans = details: 32 ug/mL
Cryptococcus neoformans = details: Concentration 32 ug.mL-1; ASSAY_TEST Inhibition of Fungal Growth; detection method Resazurin; Absorption (OD600-OD570); plate type 384well; NBS; CORNING #3640

CCOP(=O)(OCC)C(Cc1cn(Cc2cnc(C)nc2N)nn1)C(=O)O.O=C(O)C(F)(F)F (stereo not drawn) showed an Inhibition (Klebsiella pneumoniae) of -0.1%, an Inhibition (Candida albicans) of 2.73% and an Inhibition (Cryptococcus neoformans) of -36.59%.
